MITF act: MITF TRPM1 promoter activation in melanoma cells. 300,000 tested, 0.75% active. SK-MEL-5 TRPM1-promoter luciferase, 24 h; % of positive control, neutral wells = 0. activation, % at 12.5 µM;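 active = mean activation of at least 80% with every replicate also reaching 80%; inconclusive = mean reaches 80% but some replicate falls short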
esBAF inh: blocks esBAF chromatin remodeling in mouse ES cells; 350,000 tested, 2% active; Bmi1-luciferase knock-in reporter, 24 h; 100% = twice the neutral-well signal; reporter increase, % at 12.5 µM; in the data active = activation above about 40%; inconclusive = no clear call, values can overlap the other calls;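 also: a rise in the Bmi1 reporter signal indicates esBAF inhibition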
Wnt bcat act: activators of Wnt/beta-catenin signaling. AID 743398. 300,000 tested, 1.2% active. Wnt/beta-catenin reporter cell assay, activator, plate reader. activation, % at 9.35 µM; in the data active = activation above about 30%, passing the limit was not always enough; inconclusive = no clear call, values can overlap the other calls
HSF-1 act: increases HSF-1 driven luciferase reporter signal; NIH3T3-HGL HSF-1 luciferase reporter, MG132, 8 h; 100% = twice DMSO control signal; activation, % at 9 µM; 300,000 tested, 1.7% active;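 active = mean replicate activation of at least 50% with a set share of replicates each reaching 50%; inconclusive = only one of those two conditions met; inactive = mean below 50% and too few replicates reaching it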
HSF1 inhib: HSF1 inhibition | NIH3T3-HGL HSE-luciferase, MG132-induced, luminescence 8 h; hits give low values | activity change, negative = inhibition, % at 7.5 µM (by protocol) | 300,000 tested, 0.77% active | AID 2098;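 active = more than half of replicate wells show activity change below -50%, luminescence cut by over half; inconclusive = some wells, but at most half, below -50%; inactive = no replicate well below -50%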;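 also: luciferase reports HSF-1 transcriptional activity via heat shock element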
Ring1 derepress: de-represses Ring1 in mouse ESCs, confirming esBAF inhibition | shares compounds with esBAF inh | mouse ESC E14, Ring1 mRNA RT-qPCR fold change | fold change at 33 µM | 550 tested, under 10 active | AID 743176;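 active = Ring1 gene expression raised more than 2-fold over untreated cells in both replicates at either tested dose; inconclusive = only one replicate above 2-fold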;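 also: Ring1 transcript normalised to actin housekeeping signal by TaqMan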
esBAF Fgf4 qPCR: represses Fgf4 in mouse ESCs, confirming esBAF inhibition; shares compounds with esBAF inh; mouse ESC E14, Fgf4 mRNA qPCR fold change; hits give low values; Fgf4 expression fold change at 33 µM; 550 tested, 4% active;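 active = Fgf4 expression under 0.8 fold of control in both repeat measurements at one or both tested doses; inconclusive = under 0.8 fold in just a single repeat measurement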;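 also: Fgf4 transcript normalised to actin in duplex TaqMan qPCR; cells exposed to compound for 24 h before lysis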
Bmi1 derepress: confirmation of esBAF inhibitors: Bmi1 de-repression in mouse ESCs; shares compounds with esBAF inh; mouse ESE14 ES cells, Bmi1 mRNA qPCR fold; hits give high values; fold change at 33 µM; 550 tested, under 10 active; AID 743180;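 active = Bmi1 expression fold change above 6 at either tested concentration, seen in replicate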;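 also: higher fold means more Bmi1 de-repression and stronger esBAF inhibition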
A549 tox SP: A549 cell cytotoxicity; AID 743188; 550 tested, under 10 active; cell viability change % (negative = cytotoxic), % at 25 µM, hits read low; plate reader; shares compounds with esBAF inh; call rule not given here
HepG2 cytotox SP: HepG2 cell cytotoxicity at single point; shares compounds with esBAF inh; 550 tested, 4% active; plate reader; hits give low values; activity change, negative = inhibition, % at 25 µM; in the data active = activity change below about -50%
HEK293 cytotox SP: cytotoxicity in HEK293 cells | shares compounds with esBAF inh | plate reader | activity change, negative = inhibition, % at 25 µM, hits read low | 550 tested, 3% active | AID 743190; in the data active = activity change below about -38%, passing the limit was not always enough
Of the large screens only hits and unclear results are named; the others gave an inactive call (follow-up assays come after a bar, where shown). Rows were chosen to be rich in hits. Some 3.8% of all compounds tested hit in one or more screens of this group.

CCCN1[C@@H]2Cn3c(ccc(-c4ccc(F)cc4)c3=O)[C@H]1[C@@H](C(=O)OC)[C@@H]2CO	none (no result: MITF act, Wnt bcat act, HSF-1 act, HSF1 inhib)
Cn1ncnc2c(=O)n(C)c(=O)nc1-2	HSF1 inhib -95 (no result: Wnt bcat act)
O=c1[nH]cnc2nc(-c3ccc(N(CCCl)CCCl)cc3)[nH]c12	esBAF inh 74 (no result: HSF-1 act, HSF1 inhib) | Ring1 derepress inactive | esBAF Fgf4 qPCR inactive | Bmi1 derepress inactive | A549 tox SP -54 | HepG2 cytotox SP inactive | HEK293 cytotox SP -37
c1ccc(CCc2ccc3n2Cc2cnnn2-c2ccccc2-3)cc1	none (no result: HSF-1 act, HSF1 inhib)
O=C(Cc1ccccn1)N1CCCCN2[C@H](CO)[C@H](c3ccc(-c4ccccc4F)cc3)[C@H]2C1	none (no result: MITF act, Wnt bcat act, HSF-1 act, HSF1 inhib)
O=C1OCCC1C(=O)c1ccccc1 (configuration not stated)	none (no result: MITF act, esBAF inh, HSF-1 act, HSF1 inhib)
O=c1cccc2n1CC1CC2CN(Cc2c(Cl)cccc2Cl)C1 (configuration not stated)	none (no result: Wnt bcat act)
COc1ccc(C[C@H]2NC[C@H](O)[C@H]2OC(C)=O)cc1	HSF1 inhib -75
CCC(=O)N1[C@@H]2Cn3c(ccc(C4=CCCC4)c3=O)[C@H]1[C@@H](C(=O)OC)[C@@H]2CO	none (no result: MITF act, Wnt bcat act, HSF-1 act, HSF1 inhib)
O=C(O)C1C2CCC(O2)C1C(=O)Nc1ccc(F)c(F)c1 (configuration not stated)	none (no result: MITF act)
COc1ccc(N=Cc2c(O)n(Cc3ccccc3)c(=S)[nH]c2=O)c(OC)c1	HSF-1 act 117 (no result: esBAF inh)
c1ccc(Nc2ccc3ccccc3c2)cc1	MITF act 95, esBAF inh 74 (no result: HSF-1 act, HSF1 inhib) | Ring1 derepress inactive | esBAF Fgf4 qPCR inconclusive | Bmi1 derepress inactive | A549 tox SP inactive | HepG2 cytotox SP inactive | HEK293 cytotox SP inactive
COc1ccc(-c2ccc3n2Cc2cnnn2-c2ccccc2-3)cc1	esBAF inh 82 (no result: HSF-1 act, HSF1 inhib) | Ring1 derepress inactive | esBAF Fgf4 qPCR inactive | Bmi1 derepress inactive | A549 tox SP inactive | HepG2 cytotox SP inactive | HEK293 cytotox SP inactive
CC(C)(C)NC(=O)NC(=O)CN1CC=C(c2ccccc2)CC1	HSF-1 act 61
Cc1ccccc1-n1c(O)c(C=Nc2ccc(N(C)C)cc2)c(=O)[nH]c1=O	HSF-1 act 64 (no result: MITF act, Wnt bcat act)
CC(=O)c1ccc(-c2ccccc2)cc1	esBAF inh 34
O=C(Cc1ccccn1)N1CCCCN2[C@H](CO)[C@H](c3ccc(Br)cc3)[C@@H]2C1	none (no result: MITF act, Wnt bcat act, HSF-1 act, HSF1 inhib)
COC(=O)C[C@H]1CC[C@@H]2NC[C@H](O)COC[C@H]2O1	none (no result: MITF act, Wnt bcat act, HSF-1 act, HSF1 inhib)
O=c1cccc2n1CC1CC2CN(c2nc(N3CCCCC3)nc(N3CCCCC3)n2)C1 (configuration not stated)	HSF-1 act 58 (no result: esBAF inh)
Cc1cc(C(=O)N=Nc2c(O)n(C)c3ccccc23)c(C)o1	MITF act 87, HSF-1 act 80 (no result: Wnt bcat act)
O=C(Cc1ccccc1)N1C[C@@H]2[C@H](c3ccccc31)[C@H](CO)N2Cc1ccccc1	none (no result: MITF act, Wnt bcat act, HSF-1 act, HSF1 inhib)
O=C(c1ccccc1)C1NC1c1ccccc1 (configuration not stated)	esBAF inh 49
CCCCn1c(C)c(C(=O)OCC)c2c(CN3CCCC3)c(O)ccc21	none
COC(=O)[C@]12OC[C@]34C([C@@H](O)[C@@H]1O)[C@]1(C)CC(=O)C(O)=C(C)[C@@H]1C[C@H]3OC(=O)[C@H](O)[C@@H]24 (some centres not stated)	HSF1 inhib -69
CN(C)C(=O)[C@@H]1[C@@H](CO)[C@@H]2Cn3c(cccc3=O)[C@H]1N2CC1CC1	none (no result: MITF act, Wnt bcat act, HSF-1 act, HSF1 inhib)
COC(=O)[C@@H]1[C@@H](CO)[C@@H]2Cn3c(ccc(-c4ccc(F)cc4)c3=O)[C@H]1N2Cc1cccnc1	none (no result: MITF act, Wnt bcat act, HSF-1 act, HSF1 inhib)
C[C@H](CO)N1C[C@H](C)[C@H](CN(C)C(=O)Oc2cccc3ccccc23)OCc2cn(nn2)CCCC1=O	none (no result: MITF act, Wnt bcat act, HSF-1 act, HSF1 inhib)
CCOC(=O)c1c(C)n(Cc2ccc3c(c2)OCO3)c2ccc(O)cc12	HSF-1 act 62 (no result: MITF act, Wnt bcat act)
CC(=O)c1ccccc1NC(=O)C1C2CCC(O2)C1C(=O)O (configuration not stated)	HSF-1 act 68 (no result: MITF act, esBAF inh, Wnt bcat act)
CC(C)(C)n1cc(C(=O)c2ccc3ccccc3c2O)cn1	HSF1 inhib -72 (no result: esBAF inh)
CCCCn1c(C)c(C(=O)OCC)c2c(CN3CCOCC3)c(O)ccc21	HSF-1 act 72
